The record followed here is PubChem BioAssay (Tox21).

The nature of assay [1]: qHTS assay to identify small molecule agonists of the vitamin D receptor (VDR) signaling pathway - cell viability counter screen (AID 743224). Also: % is scaled to controls: 0 for no effect and ±100 for the full control effect; nearly all actives have a fitted effect of over 50% in size. The gist of the method:
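Luminescence from CellTiter-Glo, read after 30 min at room temperature, reports viability of VDR-bla cells treated with compounds for 16 h at 37C in the wells used for the beta-lactamase FRET read.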

Assay [2] is described as follows: qHTS assay to identify small molecule antagonists of the vitamin D receptor (VDR) signaling pathway - cell viability counter screen (AID 743225). Also: % is scaled to controls: 0 for no effect and ±100 for the full control effect; nearly all actives have a fitted effect of over 50% in size. The gist of the method:
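Luminescent cell viability (CellTiter-Glo) in VDR-bla HEK 293T cells after 16 h compound exposure at 37C in the presence of 3 nM final 1-alpha,25-dihydroxy vitamin D3.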

The nature of assay [3]: qHTS assay to identify small molecule agonists of the NFkB signaling pathway - cell viability counter screen (AID 1159515; calls by dose curve; also: % is scaled to controls: 0 for no effect and ±100 for the full control effect; nearly all actives have a fitted effect of over 55% in size). The gist of the method:
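Luminescence from CellTiter-Glo (30 min, room temperature) gives viability, measured in the same wells as the beta-lactamase reporter read. Cells were NFkB-bla ME-180, 2,000 per well, treated 5 hr with compounds.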
On the technique in general: Quantitative high-throughput screening tests each substance at several concentrations.

The nature of assay [4]: qHTS assay to identify small molecule agonists of the endoplasmic reticulum stress response signaling pathway (AID 1159516; active = well fitted activation curve with a large enough effect in the signal ratio in the repeat runs, not every such curve was filed as active; the % refers to the signal ratio; also: potency is read from the fitted curve at half-maximal effect). The gist of the method: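 Read-out is beta-lactamase cleavage of a FRET substrate (405 nm excitation; 460 and 530 nm emissions) in ESRE-bla HeLa cells after a 5 hr compound exposure at 37 C. Substrate incubation ran 2 hr at room temperature.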
Assay [5] is described as follows: qHTS assay to identify small molecule agonists of the endoplasmic reticulum stress response signaling pathway - cell viability counter screen (AID 1159517; calls by dose curve;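 also: HeLa cells carrying an ER stress response element beta-lactamase reporter; % is scaled to controls: 0 for no effect and ±100 for the full control effect; nearly all actives have a fitted effect of over 50% in size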). The gist of the method:
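HeLa cells carrying an ESRE-driven beta-lactamase reporter receive compound for 5 hr at 37 C. Cell viability is then gauged with CellTiter-Glo by luminescence, 30 min at room temperature.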

Assay [6] can be described thus: qHTS assay to identify small molecule antagonists of the retinoid-related orphan receptor gamma (ROR-gamma) signaling pathway - cell viability counter screen (AID 1159520). Also: nearly all actives have a fitted effect of over 50% in size. Also: potency is read from the fitted curve at half-maximal effect. The gist of the method:
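Cytotoxicity was read from cellular ATP (CellTiter-Glo luminescence) after 16 hr at 37 C with 1 uM doxycycline induction. The inducer was added 2 hr after compound transfer to Tet-on ROR gamma CHO cells.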

The target in assay [7] is Nuclear receptor ROR-gamma (Homo sapiens) (UniProt P51449). Put plainly: qHTS assay to identify small molecule antagonists of the retinoid-related orphan receptor gamma (ROR-gamma) signaling pathway (AID 1159521). The gist of the method: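 CHO cells expressing RORγ under a TET-on promoter, luciferase under RORE control. Dox 1 uM final, 16 h; compounds added 2 h prior. Luminescence decrease measured.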

The nature of assay [8]: qHTS assay to identify small molecule agonists of the AP-1 signaling pathway - cell viability counter screen (AID 1159525; calls by dose curve; also: nearly all actives have a fitted effect of over 55% in size). The gist of the method:
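Luminescent ATP readout (Cell Titer Glo, 30 min RT), normalised to DMSO and tetra n-octyl ammonium bromide controls. Cells were ME-180 AP-1-bla in 0.5% dialyzed FBS Opti-MEM, with a 5 h, 37 °C compound exposure.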

Assay [9] in a line: qHTS assay to identify small molecule agonists of the AP-1 signaling pathway (AID 1159526; calls by dose curve; also: % is scaled to controls: 0 for no effect and ±100 for the full control effect).
Assay [10] has as its target Retinoic acid receptor RXR-alpha (Homo sapiens) (UniProt P19793). Put plainly: qHTS assay to identify small molecule agonists of the RXR signaling pathway (AID 1159527; calls by dose curve; also: % is scaled to controls: 0 for no effect and ±100 for the full control effect; nearly all actives have a fitted effect of over 35% in size). The procedure, abridged:
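Beta-lactamase reporter assay, agonist format. Engineered HEK 293T line, charcoal-stripped FBS at 2%, overnight (16 hr) exposure, fluorescence at 460 and 530 nm after 405 nm excitation.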

Assay [11] in a line: qHTS assay to identify small molecule agonists of the RXR signaling pathway - cell viability counter screen (AID 1159529). Also: nearly all actives have a fitted effect of over 50% in size. Also: potency is read from the fitted curve at half-maximal effect. The procedure, abridged:
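Same-well viability check after the LiveBLAzer FRET read: CellTiter-Glo added, luminescence measured after 30 min at room temperature. Reporter HEK 293T cells had been treated with compounds for 16 hr following a 5 hr preincubation.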

Assay [12] in a line: qHTS assay to identify small molecule antagonists of the retinoid acid receptor (RAR) signaling pathway - cell viability counter screen (AID 1159551). Also: % is scaled to controls: 0 for no effect and ±100 for the full control effect; nearly all actives have a fitted effect of over 35% in size. The procedure, abridged:
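Luminescent ATP quantitation (CellTiter-Glo) gave cell viability in C3RL4 cells exposed to test chemicals for 6 h at 37 C alongside 1 uM final retinol.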

A short description of assay [13]: qHTS assay to identify small molecule antagonists of the estrogen related receptor (ERR) signaling pathway - cell viability counter screen (AID 1224818).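 Also: viability measured after 17.5 h of compound exposure; % is scaled to controls: 0 for no effect and ±100 for the full control effect.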 The procedure, abridged: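 Multiplexed counter screen to separate cytotoxic compounds from true ERR modulators. ERR cells received DMSO-dissolved compounds after a 6 h pre-incubation, were exposed 17.5 h at 37 C, then assayed with CellTiter-Fluor fluorescence.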

Assay [14] in a line: qHTS assay to identify small molecule antagonists of the estrogen related receptor (ERR) signaling pathway (AID 1224819). The procedure, abridged: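 Seed ERR cells 2,000/well; rest 6 h at 37 C/5% CO2; pin compounds in DMSO; incubate 18 h at 37 C; add One-Glo; wait 30 min at room temperature; measure luminescence.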
Assay [15] is described as follows: qHTS assay to identify small molecule agonists of the estrogen related receptor (ERR) signaling pathway (AID 1224820). Also: % is scaled to controls: 0 for no effect and ±100 for the full control effect. The gist of the method:
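ERR reporter cell line (from NTP), 2,000 cells/well, incubated 6 h before compound addition, then 18 h at 37 C. Luminescence measured 30 min after One-Glo reagent at room temperature.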

In assay [16] the test system is estrogen-related receptor alpha (ERRalpha) with PGC-1alpha coactivator, human. Put plainly: qHTS assay to identify small molecule antagonists of the estrogen related receptor signaling pathway with the pleiotropic PPARgamma coactivator (PGC) (AID 1224821; calls by dose curve). The procedure, abridged: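 PGC/ERR reporter cell line, plated 6 h before compound addition, then exposed 18 h at 37 °C. Luciferase activity read by luminescence 30 min after One-Glo addition; decrease indicates antagonism.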

Assay [17] is described as follows: qHTS assay to identify small molecule antagonists of the estrogen related receptor signaling pathway with the pleiotropic PPARgamma coactivator (PGC) cell viability counter screen (AID 1224822;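 also: viability read after 17.5 h compound exposure; % is scaled to controls: 0 for no effect and ±100 for the full control effect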). The gist of the method:
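Cells: PGC/ERR, 2,000/well, 1536-well format. Pre-incubation 6 h, 37 C/5% CO2. Compound exposure 17.5 h, 37 C. Detection: CellTiter-Fluor, 30 min, fluorescence.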

The nature of assay [18]: qHTS assay to identify small molecule agonists of the estrogen related receptor signaling pathway with the pleiotropic PPARgamma coactivator (PGC) (AID 1224823). Also: % is scaled to controls: 0 for no effect and ±100 for the full control effect. The gist of the method: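 PGC/ERR reporter cells seeded 6 h, then exposed to compounds (23 nL in DMSO) for 18 h at 37 C. One-Glo luciferase luminescence read after 30 min at room temperature.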
A short description of assay [19]: qHTS assay to identify small molecule antagonists of the retinoic acid receptor (RAR) signaling pathway (AID 1159552). The gist of the method: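 Readout: luciferase luminescence, 30 min post-reagent at RT. Setup: C3RL4 RARE reporter cells, compounds plus retinol 1 uM final, 6 hr incubation at 37 C and 5% CO2.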
Assay [20] in a line: qHTS assay to identify small molecule agonists of the retinoic acid receptor (RAR) signaling pathway (AID 1159553). Also: potency is read from the fitted curve at half-maximal effect. Particulars: C3RL4 RARE luciferase reporter, agonist, 6 h. The gist of the method: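 Luminescence from a RARE-driven luciferase reporter in C3RL4 cells served as the read-out, measured after 30 min with detection reagent at room temperature. Compounds in DMSO were applied for 6 hr at 37 C following overnight seeding.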

Inconclusive results are not listed. The source holds several records for some structures; these can differ, active in one and inactive in another. Activity calls are given as the source filed them. Unless noted, calls follow the shape of the dose curve; as a rule, active = well fitted curve in the direction sought with a large enough effect in the repeat runs; inconclusive = weak or mixed curves; inactive = no such curve, though single readings can be large; an effect the other way counts as inactive or inconclusive.

Sequence of Retinoic acid receptor RXR-alpha (Homo sapiens) (P19793 whole entry, looked up): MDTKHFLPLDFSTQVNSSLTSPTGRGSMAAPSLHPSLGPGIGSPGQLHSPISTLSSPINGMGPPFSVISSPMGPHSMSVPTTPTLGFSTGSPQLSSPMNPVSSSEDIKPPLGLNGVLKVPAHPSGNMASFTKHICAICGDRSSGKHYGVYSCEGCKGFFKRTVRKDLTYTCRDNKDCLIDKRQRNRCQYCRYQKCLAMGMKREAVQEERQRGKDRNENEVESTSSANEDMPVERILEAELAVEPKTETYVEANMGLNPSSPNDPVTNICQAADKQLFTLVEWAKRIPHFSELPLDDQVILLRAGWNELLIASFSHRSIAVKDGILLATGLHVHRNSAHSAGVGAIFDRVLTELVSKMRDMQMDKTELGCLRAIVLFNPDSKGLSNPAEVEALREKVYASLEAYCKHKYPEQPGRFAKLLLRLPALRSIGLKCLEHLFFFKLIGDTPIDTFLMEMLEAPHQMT

Regarding `C[C@]12C=CC(=O)C=C1CC[C@H]1[C@@H]3C[C@@H](O)[C@](O)(C(=O)CO)[C@@]3(C)C[C@H](O)[C@@]12F`, the Potency entry in [1], in assay [2], in assay [3], in [4], in [5] and in assay [6] was “inactive” throughout. The Potency result in assay [7], in [8], in [9], in assay [10], in assay [11] and in assay [12] was “inactive” throughout. Moreover, the result in [13], in [14], in [15], in [16], in assay [17] and in assay [18] was inactive.

In the case of `Nc1cc(Cl)c(N)c(Cl)c1`, the Potency entry in [1], in [2], in assay [3], in [4], in assay [5] and in [6] was “inactive” in each case. Also, the Potency entry in [7], in [8], in assay [9], in [10], in [11] and in [12] was “inactive” each time.

As for `OC[C@H]1O[C@@H]2O[C@H]3[C@H](O)[C@@H](O)[C@@H](O[C@H]4[C@H](O)[C@@H](O)[C@@H](O[C@H]5[C@H](O)[C@@H](O)[C@@H](O[C@H]6[C@H](O)[C@@H](O)[C@@H](O[C@H]7[C@H](O)[C@@H](O)[C@@H](O[C@H]1[C@H](O)[C@H]2O)O[C@@H]7CO)O[C@@H]6CO)O[C@@H]5CO)O[C@@H]4CO)O[C@@H]3CO`, the Potency result in assay [1], in assay [2], in assay [3], in [4], in assay [5] and in assay [6] was “inactive” each time. Besides, the Potency result in assay [7], in [8], in [9], in [11] and in assay [19] was “inactive” in each case.

As for `c1ccc2c(c1)ccc1cc3c(ccc4ccccc43)cc12`, the Potency entry in assay [1], in assay [2], in assay [3], in assay [5], in assay [6] and in assay [7] was “inactive” each time. Further, the Potency entry in [8], in [9], in [10], in assay [11] and in assay [12] was “inactive” throughout. The Potency in [4] is 7.67 µM (active).

For the compound `COc1ccc2nc(N)sc2c1`, the Potency entry in assay [1], in [2], in assay [3], in [4], in assay [5] and in assay [6] was “inactive” in each case. In addition, the Potency result in [7], in [8], in assay [9], in assay [11] and in assay [19] was “inactive” each time. Moreover, in [20] (activation: at 73.3 µM (top of the series) unless noted), the Potency was 19.3 µM (active).

Turning to `O=C(CCCN1CCC(O)(c2ccc(Cl)cc2)CC1)c1ccc(F)cc1`, the Potency result in assay [1], in assay [2], in [3], in [4], in assay [5] and in assay [7] was “inactive” in each case. For the same compound, the Potency entry in assay [8], in assay [9] and in [12] was “inactive” each time. For the same compound, the Potency in assay [6] is 54.5 µM (active) and inactive; in assay [11], 27.5 µM (active) and inactive. The call in [13] and in [17] was inactive.

Regarding `CC(C)(Oc1ccc(Cl)cc1)C(=O)O`, the Potency result in [1], in [2], in assay [3], in [4], in [5] and in assay [6] was “inactive” in each case. Besides, the Potency entry in assay [7], in assay [8], in assay [9], in assay [10], in [11] and in assay [12] was “inactive” each time.

In the case of `C=C[C@H]1CN2CC[C@H]1C[C@@H]2[C@@H](O)c1ccnc2ccc(OC)cc12`, the Potency result in [3], in assay [4], in [5], in [6], in assay [8] and in [9] was “inactive” in each case. Further, the Potency entry in assay [10], in [11] and in [12] was “inactive” throughout.

Consider `O=C(O)CCCC(=O)O`, for which the Potency entry in assay [1], in [2], in [3], in assay [4], in assay [5] and in assay [6] was “inactive” throughout. For the same compound, the Potency entry in [7], in [8], in [9], in assay [10], in assay [11] and in [12] was “inactive” each time.

Turning to `CNC[C@H](O)c1ccc(O)c(O)c1`, the result in assay [14], in assay [15], in [16] and in [18] was inactive.

Turning to `CN(C)CCCN1c2ccccc2Sc2ccc(Cl)cc21`, the call in assay [15], in assay [16] and in assay [18] was inactive.

For `Cc1ccc(C(C)(C)C)cc1`, in assay [20] (at 73.3 µM (top of the series)), the activation is -0.68% (inactive).

Consider `CC1(C)NC(=O)N(c2ccc([N+](=O)[O-])c(C(F)(F)F)c2)C1=O`, for which the compound was called inactive in assay [15], in assay [16] and in [18].

Turning to `C[C@]12CC[C@@H]3c4ccc(O)cc4CC[C@H]3[C@@H]1CC[C@@H]2O`, the compound was classed as inactive in assay [15], in [16] and in assay [18].
